Measurements taken from PubChem BioAssay AID1159580 (chemical genetic matrix, 2015).
Several values for one entry are separate records, joined by “and”; a condition that tells them apart may be missing. Equal entries are not always repeated. The campaign covered roughly 5,500 compounds. About 2,000 (36%) were called active. About 18% were inconclusive and are not listed. No stated cut-off is given here; in the data, active means normalized growth mostly below about 0.91 (no sharp cut-off); inconclusive means no clear call, values can overlap the other calls; inactive means mostly above about 0.92. Some of the results follow.

Assay: chemical genetic growth profiling, strain panel (AID 1159580);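 further: tested at 20 µM; growth read once vehicle control cultures reached saturation at 30 °C; 1 = growth at the plate median or of vehicle wells; lower values mean less growth of the strain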
Settings: S. cerevisiae deletion strains, growth OD

Measured: normalized growth

N#CC(O[C@@H]1O[C@H](CO[C@@H]2O[C@H](CO)[C@@H](O)[C@H](O)[C@H]2O)[C@@H](O)[C@H](O)[C@H]1O)c1ccccc1 (some centres not stated)
inactive: locus YAL013W, strain DEP1, hits give low values 1 | locus YAL021C, strain ccr4, hits give low values 0.965 | locus YAL026C, strain drs2, hits give low values 0.99 | locus YAL030W, strain snc1, hits give low values 0.986 | locus YBL061C, strain skt5, hits give low values 0.97 | locus YBR009C, strain hhf1, hits give low values 0.987 | locus YBR021W, strain FUR4, hits give low values 0.986 | locus YBR023C, strain chs3, hits give low values 0.979 | locus YBR171W, strain sec66, hits give low values 0.975 | locus YBR229C, strain ROT2, hits give low values 0.993 | locus YBR231C, strain swc5, hits give low values 0.981 | locus YBR279W, strain paf1, hits give low values 0.981 | locus YCL011C, strain gbp2, hits give low values 0.986 | locus YCL016C, strain dcc1, hits give low values 0.983 | locus YCL029C, strain bik1, hits give low values 1 | locus YCL061C, strain MRC1, hits give low values 0.99 | locus YCL069W, strain vba3, hits give low values 0.988 | locus YCR088W, strain abp1, hits give low values 0.975 | locus YDL005C, strain med2, hits give low values 0.967 | locus YDL035C, strain GPR1, hits give low values 1.01 | locus YDL040C, strain nat1, hits give low values 0.976 | locus YDL074C, strain BRE1, hits give low values 1.01 | locus YDL101C, strain DUN1, hits give low values 1 | locus YDL185W, strain tfp1, hits give low values 0.975 | locus YDL192W, strain arf1, hits give low values 0.998 | locus YDR001C, strain nth1, hits give low values 0.988 | locus YDR069C, strain doa4, hits give low values 0.975 | locus YDR101C, strain arx1, hits give low values 0.995 | locus YDR137W, strain rgp1, hits give low values 1.01 | locus YDR150W, strain NUM1, hits give low values 1.01 | locus YDR159W, strain sac3, hits give low values 0.961 | locus YDR162C, strain NBP2, hits give low values 1.04 | locus YDR195W, strain ref2 0.945 | locus YDR297W, strain sur2, hits give low values 0.992 | locus YDR318W, strain mcm21, hits give low values 1 | locus YDR334W, strain swr1, hits give low values 0.984 | locus YDR335W, strain msn5, hits give low values 0.988 | locus YDR388W, hits give low values 0.991 | locus YDR392W, strain spt3, hits give low values 0.974 | locus YDR502C, strain sam2, hits give low values 1.02 | locus YEL003W, strain gim4, hits give low values 0.99 | locus YEL037C, strain rad23, hits give low values 0.982 | locus YEL061C, strain CIN8 (second series), hits give low values 0.991 | locus YEL061C, strain CIN8, hits give low values 1 | locus YER015W, strain faa2, hits give low values 0.987 | locus YER016W, strain bim1, hits give low values 0.977 | locus YER110C, hits give low values 0.996 | locus YER111C, strain swi4, hits give low values 0.982 | locus YER155C, strain BEM2 (second series), hits give low values 0.966 | locus YER155C, strain BEM2, hits give low values 0.992 | locus YER167W, strain BCK2, hits give low values 1 | locus YFR010W, strain ubp6, hits give low values 0.977 | locus YGL078C, strain dbp3, hits give low values 0.989 | locus YGL086W, strain mad1, hits give low values 0.995 | locus YGL167C, strain pmr1, hits give low values 0.98 | locus YGL173C, strain kem1, hits give low values 0.963 | locus YGL227W, strain vid30, hits give low values 0.97 | locus YGL240W, strain doc1, hits give low values 0.971 | locus YGL248W, strain PDE1, hits give low values 1.05 | locus YGL253W, strain hxk2, hits give low values 0.985 | locus YGR135W, strain pre9, hits give low values 0.985 | locus YGR252W, strain gcn5, hits give low values 0.987 | locus YHR013C, strain ard1, hits give low values 0.964 | locus YHR027C, strain rpn1, hits give low values 0.98 | locus YHR030C, strain SLT2, hits give low values 1 and 0.975 | locus YHR079C, strain IRE1 (second series), hits give low values 0.99 | locus YHR079C, strain IRE1, hits give low values 0.971 | locus YHR094C, strain hxt1, hits give low values 0.978 | locus YHR129C, strain ARP1, hits give low values 1 | locus YHR142W, strain chs7, hits give low values 0.983 | locus YHR200W, strain rpn10, hits give low values 1 | locus YIL066C, strain RNR3, hits give low values 1.03 | locus YIL073C, strain SPO22, hits give low values 1.02 | locus YIL125W, strain kgd1, hits give low values 0.996 | locus YIR030C, strain dcg1, hits give low values 0.992 | locus YJL092W, strain hpr5, hits give low values 0.987 | locus YJL095W, strain BCK1 (second series), hits give low values 0.971 | locus YJL095W, strain BCK1, hits give low values 1.06 and 1.01 | locus YJL115W, strain asf1, hits give low values 0.977 | locus YJL129C, strain trk1, hits give low values 0.967 | locus YJL134W, strain LCB3, hits give low values 0.993 | locus YJL154C, strain vps35, hits give low values 0.979 | locus YJL164C, strain tpk1, hits give low values 0.98 | locus YJL166W, strain qcr8, hits give low values 0.982 | locus YJL168C, strain set2, hits give low values 0.993 | locus YJL187C, strain SWE1 (second series), hits give low values 1.02 | locus YJL187C, strain SWE1, hits give low values 0.994
